Screens (PubChem)
A selection: hits, their analogues and other compounds. The true share with any hit is near 19%.
HT1080 IDH1KD tx – toxicity to HT-1080 IDH1 knockdown cells (counter line). 2% of 360,000 active. HT-1080 IDH1 knockdown viability, ATP luminescence, 48 h. Potency, µM (titrated, usually from 46.1 µM), actives largely listed as cytotoxic. AID 686971
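Cytotoxicity counter-line: IDH1KD HT-1080, 48 h, CellTiter-Glo. Curves classed by r2, magnitude and activity.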
DT40 TDP1 CPT – growth inhibition of DT40 Tdp1-/-;hTDP1 cells with camptothecin (screen for TDP1 inhibitors); chicken DT40 Tdp1-/-;hTDP1 cells + 20 nM CPT, ATP luminescence, 48 h; Potency, µM (highest dose often 46.2 µM), hits mostly inhibitors; 12% of 420,000 active; AID 686979; also: nearly all actives have a fitted effect of over 55% in size
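Chicken DT40 Tdp1-/- cells complemented with human TDP1, 400 cells/well, exposed to compounds plus 20 nM camptothecin for at least 48 h at 37 C; viability read as ATP content by CellTiter-Glo luminescence.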
DT40 TDP1 no CPT – qHTS for Inhibitors of human tyrosyl-DNA phosphodiesterase 1 (TDP1): qHTS in cells in absence of CPT | DT40 Tdp1-/- hTDP1 cells, no CPT, ATP luminescence, 48 h | Potency, µM (titrated, usually from 46.2 µM), actives largely listed as inhibitors | 15% of 420,000 active; also: nearly all actives have a fitted effect of over 55% in size
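Luminescent ATP content (CellTiter-Glo) served as the growth readout. Knockout chicken DT40 cells expressing human TDP1 were exposed to compounds without camptothecin for a minimum 48 hr at 37 °C.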
HT1080NT lethal – kills 2HG-producing HT-1080-NT fibrosarcoma cells. 1.6% of 360,000 active. Potency, µM (highest dose often 46.1 µM), actives largely listed as cytotoxic. HT-1080-NT fibrosarcoma viability, CellTiter-Glo ATP luminescence, 48 h;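 also: NT is the 2HG producing partner of a matched IDH1 knockdown line; nearly all actives have a fitted effect of over 55% in size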
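750 cells/well, RPMI + 5% FBS; 2 h settle, compound pin-transfer, 48 h at 37 degrees C. CellTiter-Glo 10 min RT, luminescence. Normalized to DMSO and media-only wells.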
IL1B secr inh – blocks inflammasome-driven IL-1 beta release; THP-1 LPS/ATP IL-1B secretion, AlphaLISA, 16 h; hits give low values; activity change, % at 57.5 µM; 4.7% of 360,000 active; AID 743279; in the data active = activity change below about -50%; inconclusive = mostly about -30% to -49%
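THP-1 cells pretreated 1 hr with compounds (up to 57.5 uM final), then stimulated with LPS (250 ng/mL final) plus ATP (1.25 mM final); secreted IL-1B measured by AlphaLISA after 16 hr, decreased signal indicating inhibition.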
Each line names hits and unclear results; the compound was inactive in the other large screens. Unless noted, calls follow the shape of the dose curve; as a rule, active = well fitted curve in the direction sought with a large enough effect; inconclusive = small, poorly fitted or top-dose-only effect, or another doubt; inactive = no such curve, though single readings can be large; an effect the other way counts as inactive or inconclusive.

Cn1cnnc1SCC(=O)c1ccc(O)c(O)c1	none
CCc1cc2c(N3CCN(c4ccccc4)CC3)ncnc2s1	DT40 TDP1 CPT 13µM, DT40 TDP1 no CPT 12µM
Cc1cc2oc(C(=O)N(Cc3ccc(N(C)C)cc3)CC3CCCO3)c(C)c2cc1Cl (centres undefined)	DT40 TDP1 CPT inconclusive, DT40 TDP1 no CPT 18µM (no result: HT1080 IDH1KD tx, HT1080NT lethal, IL1B secr inh)
CCCn1c(=O)c2sccc2n2c(CCCC(=O)Nc3ccc(C)c(F)c3)nnc12	DT40 TDP1 CPT inconclusive, DT40 TDP1 no CPT 23.1µM (no result: HT1080 IDH1KD tx, HT1080NT lethal, IL1B secr inh)
O=C(NCCOc1ccccc1)C1CCC(=O)N(C2CCCCCC2)C1 (centres undefined)	none
Cc1cc(C(=O)Nc2cc(S(C)(=O)=O)ccc2Cl)c(C)o1	none
COc1ccc(C(=O)CN2C(=O)NC(C)(c3ccccc3)C2=O)cc1OC (centres undefined)	none
COC(=O)C1CCN(Cc2ccc3c(c2)CN(C(=O)c2ccc(-n4cnnn4)cc2)CCO3)CC1	none (no result: HT1080 IDH1KD tx, HT1080NT lethal, IL1B secr inh)
COc1ccc(N2CCN(C(=O)c3ccc(N4C(=O)NC5CC4(C)Oc4ccccc45)cc3)CC2)cc1 (centres undefined)	DT40 TDP1 CPT 29µM, DT40 TDP1 no CPT inconclusive, IL1B secr inh inconclusive
CN(CC(=O)Nc1cccc(F)c1)C(=O)c1cn(-c2ccccc2)nc1-c1cccs1	DT40 TDP1 CPT inconclusive, DT40 TDP1 no CPT 13µM
C=CCNC(=S)NN=C1CCCCCCC1	DT40 TDP1 CPT 16µM, DT40 TDP1 no CPT 26µM
COC(=O)C1=C(C)NC(=O)NC1c1ccc(OC(=O)c2ccco2)cc1 (centres undefined)	none
CCCCC(=O)Nc1ccc(C(=O)OCc2cc(=O)n3nc(C4CC4)sc3n2)cc1	DT40 TDP1 no CPT inconclusive (no result: HT1080 IDH1KD tx, HT1080NT lethal, IL1B secr inh)
CS(=O)c1ccccc1-c1nc(-c2cc(C(F)(F)F)cc(C(F)(F)F)c2)no1 (centres undefined)	DT40 TDP1 CPT 10.3µM, DT40 TDP1 no CPT 13µM
CC12CNCC(C)(CN(C(c3ccccc3)c3ccccc3)C1)C2	HT1080 IDH1KD tx inconclusive, DT40 TDP1 CPT 16µM, DT40 TDP1 no CPT 13µM, HT1080NT lethal inconclusive, IL1B secr inh -81
Cc1ccc(C)c(OCC(O)CN2CCc3ccccc3C2)c1C (centres undefined)	HT1080 IDH1KD tx 9.2µM, DT40 TDP1 CPT 6.5µM, DT40 TDP1 no CPT 3.7µM, HT1080NT lethal inconclusive
Cc1cccc(NC(=O)C2CCCN(S(=O)(=O)c3cccc4cccnc34)C2)c1 (centres undefined)	DT40 TDP1 CPT 18µM, DT40 TDP1 no CPT 23µM
CCC(C)NC(=O)CSc1nnc(-c2ccncc2)n1-c1ccc(OC)cc1 (centres undefined)	none
COc1c(/C=C2\SC(=Nc3ccccc3Cl)NC2=O)cccc1[N+](=O)[O-]	none
Cc1ccc(S(=O)(=O)N2CCC(C(=O)NCc3ccccc3CN3CCCC3)CC2)cc1C	DT40 TDP1 CPT inconclusive, DT40 TDP1 no CPT inconclusive
O=C(OCc1nnc(-c2ccccc2)o1)c1cn(-c2ccccc2)nc1-c1ccccc1	DT40 TDP1 CPT inconclusive, DT40 TDP1 no CPT inconclusive
COc1ccc(C(CCN2CCCCC2)c2c(O)cc(OC)cc2OC)cc1 (centres undefined)	DT40 TDP1 CPT 18.4µM, DT40 TDP1 no CPT 18.4µM
Cc1c(C(=O)N(Cc2ccc(N(C)C)cc2)CC2CCCO2)oc2ccc(Cl)cc12 (centres undefined)	DT40 TDP1 CPT 16µM, DT40 TDP1 no CPT 21µM (no result: HT1080 IDH1KD tx, HT1080NT lethal, IL1B secr inh)
Cc1onc(-c2cccc(Cl)c2Cl)c1C(=O)O/N=C(\N)c1ccc([N+](=O)[O-])o1	HT1080 IDH1KD tx inconclusive, DT40 TDP1 CPT inconclusive, DT40 TDP1 no CPT inconclusive (no result: IL1B secr inh)
Cc1cccc(N2CCc3c2nc2ccc(Br)cc2c3N)c1	HT1080 IDH1KD tx inconclusive, DT40 TDP1 CPT inconclusive, DT40 TDP1 no CPT inconclusive, HT1080NT lethal inconclusive, IL1B secr inh -94
CCCCNC(=O)CCCn1c(=O)[nH]c2ccc(Br)cc2c1=O	none
Cc1cc(C)c(S(=O)(=O)NCC(c2cccs2)S(=O)(=O)c2ccccc2)c(C)c1 (centres undefined)	DT40 TDP1 CPT 1.2µM, DT40 TDP1 no CPT 4.1µM (no result: HT1080 IDH1KD tx, HT1080NT lethal, IL1B secr inh)
Nc1c2c(nc3ccc(Br)cc13)N(Cc1ccccc1)CC2	DT40 TDP1 CPT inconclusive, DT40 TDP1 no CPT 21µM, IL1B secr inh inconclusive
COc1ccc([C@H]2CC(=O)C=C(c3ccc(NC(C)=O)cc3)C2)cc1OC	DT40 TDP1 CPT inconclusive, DT40 TDP1 no CPT inconclusive, IL1B secr inh inconclusive
COc1ccc(S(=O)(=O)N2CCCC(C(=O)NCc3ccccn3)C2)cc1Cl (centres undefined)	DT40 TDP1 CPT inconclusive
COc1ccccc1C1CCN(C(=O)c2cccc([N+](=O)[O-])c2)CC1	DT40 TDP1 CPT inconclusive, DT40 TDP1 no CPT 16µM (no result: IL1B secr inh)
CCC(CC)NC(=O)COC(=O)c1ccc(NS(=O)(=O)c2ccc3c(c2)OCCO3)cc1	none
CCC(C)(C)NC(=O)CCCSc1nc2ccccc2s1	DT40 TDP1 CPT inconclusive, DT40 TDP1 no CPT inconclusive
O=C1NN=C(c2ccc(Cl)cc2)CC1c1cccc(Cl)c1 (centres undefined)	DT40 TDP1 CPT 29µM, DT40 TDP1 no CPT 16µM
CCN1CCN(C(=O)/C(=C/c2ccco2)NC(=O)c2ccccc2)CC1	none
CC(=O)Nc1ccc(NC(=O)C(C)OC(=O)C23CC4CC(CC(Cl)(C4)C2)C3)cc1 (centres undefined)	HT1080 IDH1KD tx inconclusive, DT40 TDP1 no CPT inconclusive
COc1ccccc1NC(=O)C1=C(C)NC(=O)NC1c1cccs1 (centres undefined)	none
NC(=O)c1nsc(C(=O)N(Cc2ccco2)C(C(=O)NC2CCCC2)c2ccc(O)cc2)c1N (centres undefined)	DT40 TDP1 no CPT inconclusive
CC(=O)Nc1cccc(NC(=O)CSc2ncc(C(=O)Nc3ccccc3)c(=O)n2C)c1	HT1080 IDH1KD tx inconclusive, DT40 TDP1 CPT 5.8µM, DT40 TDP1 no CPT 8.2µM, HT1080NT lethal inconclusive, IL1B secr inh -100
CN(C)c1ccc(CNC(=O)C2Cc3c(-c4ccccc4Oc4ccccc4)ccnc3O2)cc1 (centres undefined)	HT1080 IDH1KD tx inconclusive, DT40 TDP1 CPT inconclusive, DT40 TDP1 no CPT inconclusive, HT1080NT lethal inconclusive
Cc1nc2ccccc2nc1Nc1cccc(Cl)c1	DT40 TDP1 CPT inconclusive, DT40 TDP1 no CPT inconclusive
O=C(Nc1ncc([N+](=O)[O-])s1)c1ccccc1Br	HT1080 IDH1KD tx inconclusive, DT40 TDP1 CPT 20.6µM, DT40 TDP1 no CPT 18.4µM, HT1080NT lethal inconclusive
COc1ccc(OC)c(NC(=O)c2cc(-c3cc(C)cc(C)c3O)n[nH]2)c1	HT1080 IDH1KD tx inconclusive, DT40 TDP1 CPT inconclusive, DT40 TDP1 no CPT inconclusive, HT1080NT lethal inconclusive
Cc1ccc(NC(=O)COc2coc(CN3CCc4ccccc43)cc2=O)cc1Cl	DT40 TDP1 CPT 23.1µM, DT40 TDP1 no CPT 14.6µM
Fc1ccc(C2C3=C(Nc4ncnn42)c2ccccc2OC3c2ccncc2)cc1 (centres undefined)	DT40 TDP1 no CPT inconclusive, HT1080NT lethal inconclusive, IL1B secr inh -55
